Source: PubChem (National Center for Advancing Translational Sciences (NCATS))
The list is not random: actives were taken first. Their share in the collection is about 21%.
NS1 function inh = blocks influenza NS1 protein function. Potency, µM (series often up to 46.1 µM), for inactives: at the highest dose activity, positive = more growth. 270,000 tested, 0.4% active; note: potency is the fitted concentration of half-maximal effect; actives are rising curves; nearly all actives have a fitted effect of over 50% in size
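A cell-based growth assay was used: compounds that relieve NS1-induced slow growth of budding yeast raise OD600. Assay medium was yeast nitrogen base with ammonium sulphate and -URA supplement, pH 6.0, with 2% galactose.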
Shiga toxin inh = blocks Shiga toxin action in Vero cells; Vero cells, Shiga toxin protein synthesis inhibition reporter; inhibition, % at 38.7 µM; AID 2315; 290,000 tested, 9.2% active; in the data active = inhibition mostly above about 28%, no sharp cut-off; inactive = mostly below about 43%; note: 0% is about no effect
Pf growth 48h = inhibits P. falciparum growth in the first generation, 48 h | P. falciparum luciferase growth in erythrocytes, 48 h | Potency, µM (series often up to 28.7 µM), for inactives: at the top dose activity change, negative = inhibition, usual class: inhibitors | 310,000 tested, 5.9% active | AID 504832; active = well fitted inhibition curve with a large enough effect; inconclusive = small, poorly fitted or top-dose-only effect, or another doubt; inactive = no such curve, though single readings can be large or run the other way; note: potency is the fitted concentration of half-maximal effect; % is set by controls: 0 for no effect and ±100 for the full control effect
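Cell-based growth assay: transgenic P. falciparum expressing firefly luciferase, cultured in red cells within RPMI 1640 containing 0.5% w/v Albumax, 24 mM bicarbonate and gentamycin. A drop in luciferase activity indicates inhibition.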
Cycloheximide cs = counter-screen for Shiga toxin inhibitors: cycloheximide protein synthesis inhibition. cell reporter, cycloheximide protein synthesis inhibition counterscreen. max response, %. 300,000 tested, 12% active; in the data active = max response mostly above about 13%, no sharp cut-off; inactive = mostly below about 14%; note: read at 38.3 µM for the half of the compounds with a filed dose; 0% is about no effect
Pf growth 96h = P. falciparum growth inhibition at 96 hour, primary screen for plastid delayed-death inhibitors; P. falciparum luciferase reporter growth, 96 h; Potency, µM (top dose mostly 28.7 µM), without a hit: at the top dose activity change, negative = inhibition, most hits filed as inhibitors; 320,000 tested, 6.9% active; active = well fitted inhibition curve with a large enough effect; inconclusive = small, poorly fitted or top-dose-only effect, or another doubt; inactive = no such curve, though single readings can be large or run the other way; note: potency is the fitted concentration of half-maximal effect; % is set by controls: 0 for no effect and ±100 for the full control effect
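Two parasite generations (96 h, 37 C, 5% CO2) of compound exposure in infected erythrocytes (0.05% parasitemia, 2% hematocrit). Luciferase-reporter P. falciparum; decreased luminescence indicates inhibited growth, aimed at apicoplast-acting delayed death.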
SARS PLpro yeast = inhibitors of SARS-CoV papain-like protease in yeast. S. cerevisiae expressing SARS-CoV PLpro, growth rescue. 330,000 tested, 0.19% active. Potency, µM (highest dose often 32.9 µM), for inactives: at the top dose activity, positive = growth rescue, usual class: activators; note: potency is the fitted concentration of half-maximal effect; 0% is about no effect; nearly all actives have a fitted effect of over 55% in size
NS1 inh valid = validation of influenza NS1 protein function inhibitors. shares compounds with NS1 function inh. influenza NS1 function cell assay, 15-point titration. activity change, negative = inhibition, % at 32.9 µM. 1,400 tested, under 10 active. AID 492980; note: 0% is about no effect
* = called active by the depositor; u = inconclusive; x = no result shown; [ ] = another dose, or the depositor's remark. Unless noted, calls come from the whole dose curve.

SMILES	NS1 function inh	Shiga toxin inh	Pf growth 48h	Cycloheximide cs	Pf growth 96h	SARS PLpro yeast	NS1 inh valid
Cc1ccc(C)c2[nH]c(=O)c(CN(Cc3ccc4c(c3)OCO4)Cc3nnnn3Cc3ccco3)cc12	11.2µM*	-12.0	8.28µM*	-2.3	u	0.1%	1.5
Cc1cccc(CN(CC(=O)N/N=C/c2cccs2)S(=O)(=O)c2ccc(Cl)cc2)c1	8.91µM*	15.8	-0.5%	-2.2	u	-1.5%	-31.9
O=C(O)c1ccc(-c2nnc(-c3ccc([N+](=O)[O-])cc3)o2)cc1	18.5%	-10.3	20.7%	8.7	283.9%	3.7%	x
CC(=O)N1c2ccc(S(=O)(=O)N3CCCCC3)cc2CC1C(=O)NCc1cccc(Cl)c1 (stereo not drawn)	2.6%	-9.9	-7.8%	-0.7	u	1.8%	x
Cc1cc2n(c1)CCn1c(C)ccc1-2	12.6µM*	-9.0	15.8%	-4.1	x	2.3%	-11.7
CC1(C)N=C(N)NC(Nc2ccc(Br)cc2)=N1	7.94µM*	-16.0	5.22µM*	6.9	x	-4.7%	-0.8
CCN(CC)CCCN=Cc1c(O)n(CCc2ccc(F)cc2)c(=O)[nH]c1=O	u	-9.4	-9.6%	-1.4	-15.8%	5.5%	-10.2
O=C(NCSC1=NCCS1)c1ccccc1	5.4%	-13.6	4.1%	-1.8	u	5.1%	x
Cc1nn(C)c(C)c1CCC(=O)N1CCCC(N2CCN(c3ccc(F)cc3)CC2)C1 (stereo not drawn)	u	24.1	u	6.3	41.8%	1.7%	-8.8
COc1ccc(CN2CCn3nc(C(=O)NC(C)C)cc3C2=O)cc1	-1.0%	-12.9	-11.9%	1.2	u	-0.6%	x
CCOC(=O)c1c(C)[nH]c(C(=O)COC(=O)c2[nH]c(C)c(C(C)=O)c2C)c1C	3.9%	-11.1	1.4%	-2.1	x	-1.5%	x
CCCNC(=O)c1cc(S(=O)(=O)N2CCCCC2)c[nH]1	10.5%	-1.9	22.4%	-1.3	u	10.4%	x
O/N=C(/c1ccc(F)cc1)C1CC1c1c(F)cccc1Cl (stereo not drawn)	-47.5%	-15.8	-19.9%	-1.3	32.2%	-1.8%	x
O=C(NN=C1CCCCCC1)c1cn(-c2ccccc2)nc1-c1ccccc1	14.1µM*	18.3	5.9%	-1.4	-8.1%	7.8%	31.5
Cc1ccccc1N(C(=O)CNC(=O)c1ccco1)C(C(=O)NC1CCCCC1)c1cccnc1 (stereo not drawn)	19.7%	2.7	-9.1%	-2.0	0.0%	-1.0%	x
CC(=O)Oc1ccc(C(=O)NCc2ccco2)cc1	14.5%	-7.8	0.1%	1.1	u	16.4%	x
CS(=O)(=O)c1ccc2nc(NC(=O)CN3C(=O)C4CC=CCC4C3=O)sc2c1 (stereo not drawn)	x	7.7	3.5%	11.5	-0.8%	-0.3%	x
COC(=O)C(Cc1ccc(O)cc1)NC(=O)C1CCN(S(=O)(=O)c2ccc(C)cc2)CC1 (stereo not drawn)	2.4%	1.3	-0.1%	-1.7	4.6%	-0.5%	x
O=C(O)CC(NC(=O)Cc1ccccc1)c1cc([N+](=O)[O-])ccc1Cl (stereo not drawn)	x	-2.8	16.9%	-3.4	2.8%	-4.3%	x
CCCN(Cc1ccc(C)cc1)C(=O)c1ccc(CNS(=O)(=O)c2ccc(C(C)=O)cc2)cc1	x	x	-23.6%	x	u	10.5%	x
CC(=O)NC(=S)Nc1cccc2ccc(C)nc12	0.4%	-3.4	4.5%	-2.9	u	8.2%	x
O=C(CN1CCc2ccccc2C1)Nc1ccc(Br)cc1	-17.3%	17.5	x	14.6	-25.0%	-4.1%	x
COc1ccc2[nH]c(=O)c(CN(Cc3ccco3)Cc3nnnn3Cc3ccccc3)cc2c1	12.6µM*	3.6	u	4.4	x	10.2%	11.9
O=C(NNC(=O)c1ccc(Br)cc1)c1ccncc1	u	x	40.3%	6.2	10.8%	4.1%	3.1
Cc1cc(=O)[nH]c(SCC(=O)Nc2nc(-c3ccccc3)c(-c3ccccc3)o2)n1	u	14.6	12.3%	16.1*	81.0%	-33.2%	-14.4
SMILES	NS1 function inh	Shiga toxin inh	Pf growth 48h	Cycloheximide cs	Pf growth 96h	SARS PLpro yeast	NS1 inh valid
Cc1ccc(C(=O)Nc2cccnc2)cc1S(=O)(=O)N1CCOCC1	-2.0%	13.7	-16.6%	4.7	x	8.8%	x
O=C(CSc1nc2ccccc2c2nc3ccccc3n12)NCc1ccco1	2.82µM*	50.5*	9.28µM*	28.4*	6.7%	5.1%	33.5
O=C(N/N=C/c1cccc2ccccc12)c1n[nH]c2c1CCCC2	0.6%	23.4	-25.6%	7.2	4.7%	0.9%	x
CC1CCN(C(=O)CSc2nc3ccccc3c(=O)n2Cc2ccc3c(c2)OCO3)CC1	u	-7.0	u	-1.1	x	-16.2%	u
Cc1ccc2cccc(NC(=S)NC(=O)c3ccnn3C)c2n1	15.8µM*	-5.6	u	-1.5	u	u	2.9
C/C(=C/C(=O)Nc1cccc(F)c1)N1CCCC1	x	-4.3	13.9%	-2.6	16.2%	0.9%	x
COc1cc2c(cc1OC)C(C)N(C(=O)c1cc3c(s1)-c1c(C)cccc1OC3)CC2 (stereo not drawn)	-24.5%	-11.0	u	-2.8	u	-37.6%	x
COc1cc(S(=O)(=O)NCc2ccncc2)ccc1Br	7.3%	-9.1	34.2%	6.2	1.7%	-0.7%	x
O=C(NN=C1CCCC1)c1ccccc1[N+](=O)[O-]	u	-9.8	-10.8%	3.5	u	3.8%	10.5
CCC1c2ccc(C)n2CCN1C(=O)Nc1ccccc1OC (stereo not drawn)	15.8µM*	28.7*	u	14.6*	110.5%	-1.2%	2.9
COC(=O)CCCC(=O)N1CCCC(C(=O)c2ccc(OC)cc2C)C1 (stereo not drawn)	u	9.1	4.1%	4.7	14.7µM*	0.0%	-10.9
O=C1CC2(CCN(C(=O)C3CC(=O)N(c4ccc(F)cc4)C3)CC2)Oc2ccccc21 (stereo not drawn)	x	x	-18.3%	x	-5.6%	0.2%	x
O=C(O)c1ccccc1-c1ccccc1C(=O)Nc1ccccc1-c1ccccc1	10µM*	-12.8	26.2%	-3.7	-9.3%	x	36.0
O=C1N/C(=N/N=C/c2ccccc2)SC1(c1ccccc1)c1ccccc1	14.1µM*	16.5	x	-3.3	20.0%	15.4%	2.2
CN(c1ccccc1)S(=O)(=O)c1ccc(Cl)c(C(=O)Nc2nc3ccccc3[nH]2)c1	10µM*	-3.0	u	-1.3	6.57µM*	8.5%	38.4
COc1ccccc1NC(=O)Cn1c(=O)n(CCc2c[nH]c3ccccc23)c(=O)c2cccnc21	11.2µM*	26.8	u	7.4	2.6%	-1.9%	25.6
COc1ccc(C2C(C(=O)c3sc(C)nc3C)=C(O)C(=O)N2CCCn2ccnc2)cc1OC (stereo not drawn)	1.78µM*	-10.2	-7.8%	-3.1	16.6%	4.4%	-5.8
